Data taken from PubChem BioAssay (EPA / NIEHS).
Calls of active or inactive are those of the source. Rule for the calls: active = hit-call score of the fitted dose curve at least 0.9, where 1 is the maximum; inactive = score below 0.9.

Each molecule was assayed against Retinoic acid receptor alpha (Homo sapiens) (UniProt P10276) (assay: ATG_DR5_RAR_CIS: Attagene CIS-FACTORIAL HepG2 Assay for human Retinoic Acid Receptor Alpha (RARE), DR5 submotif (AID 2282934;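 for AC50: reporter responds to endogenous RAR alpha beta and gamma in HepG2 not RARA alone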)). Conditions: HepG2 Attagene cis-factorial RARE DR5 reporter, mRNA; actives raise or lower the signal.
Chain of Retinoic acid receptor alpha (Homo sapiens) (P10276 whole entry, looked up): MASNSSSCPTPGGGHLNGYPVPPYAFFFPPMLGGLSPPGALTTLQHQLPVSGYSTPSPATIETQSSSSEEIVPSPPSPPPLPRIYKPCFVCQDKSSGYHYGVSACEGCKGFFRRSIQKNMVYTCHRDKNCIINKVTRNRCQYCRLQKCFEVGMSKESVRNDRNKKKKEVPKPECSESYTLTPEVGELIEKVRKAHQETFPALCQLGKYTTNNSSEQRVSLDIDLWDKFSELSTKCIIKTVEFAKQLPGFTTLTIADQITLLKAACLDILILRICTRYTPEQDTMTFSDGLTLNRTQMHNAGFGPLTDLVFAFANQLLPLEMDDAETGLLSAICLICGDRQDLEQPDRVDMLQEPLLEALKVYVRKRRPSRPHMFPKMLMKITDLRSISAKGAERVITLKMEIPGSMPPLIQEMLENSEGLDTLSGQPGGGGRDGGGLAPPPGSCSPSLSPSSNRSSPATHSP
Protocol: ATG_CIS is a cell-based, multiplexed-readout assay that uses HepG2, a human liver cell line, with measurements taken at 24 hours after chemical dosing in a 24-well plate.ATG_DR5_RAR_CIS is one of 52 assay component(s) measured or calculated from the ATG_CIS assay. It is designed to make measurements of mRNA induction, a form of inducible reporter, as detected with fluorescence intensity signals by Reverse transcription polymerase chain reaction (RT-PCR) and Capillary electrophoresis technology.Data from the assay component ATG_DR5_RAR_CIS was analyzed into 1 assay endpoint. This assay endpoint, ATG_DR5_CIS, was analyzed with bidirectional fitting relative to DMSO as the negative control and baseline of activity. Using a type of inducible reporter, measures of mRNA for gain or loss-of-signal activity can be used to understand the reporter gene at the transcription factor-level as they relate to the gene RARA and RARB and RARG. Furthermore, this assay endpoint can be referred to as a primary readout, because this assay has produced multiple assay endpoints where this one serves a reporter gene function. To generalize the intended target to other relatable targets, this assay endpoint is annotated to the nuclear receptor intended target family, where the subfamily is non-steroidal.
Human liver HepG2 cells are transiently transfected with multiple reporter transcription units (MRTUs) in 6-well plates using FuGene 6 reagent (Roche; 3 ml FuGene/1 mg DNA). The MRTU constructs are regulated by a cis-regulating element (promoter). […] A major difference between the CIS and TRANS system is that in CIS activities of endogenous TFs are measured, whereas the TRANS assay evaluates changes in activities of exogenous, chimeric NR-Gal4 proteins. […] At the end of 24 hour incubation, total RNA was isolated using TriZol reagent (Invitrogen). The isolated RNA is then reverse-transcribed using oligo(dT) primer and Mo-MLV reverse transcriptase (Invitrogen) with DNAse I (Ambion) treatment for 30 min. The one-tenth of the produced cDNA was amplified by PCR using Taq DNA polymerase (Invitrogen) and two reporter sequence-specific primers. The PCR products were fluorescently labeled by primer extension with 6-arboxyfluorescein (6-FAM) 5'-labeled reporter sequence-specific primer (2 min at 95 C, 20 s at 68 C and 10 min at 72 C) and these products were digested with 5U of HpaI (New England Biolabs) for 2h at 37 C. The fragments were purified using Qiaquick PCR columns (Qiagen), analyzed on an ABI 3130xL genetic analyzer (Applied Biosystems) with peak positions identified by using a set of X-rhodamine (ROX)-labeled MapMarker1000 molecular weight standards (BioVentures). The raw capillary electrophoresis data was processed using Attagraph software (Attagene).
With `CN(C)C(=O)C(c1ccccc1)c1ccccc1` the outcome was “inactive”. In the case of `Nc1ccc([N+](=O)[O-])cc1N`, the outcome is reported as “inactive”. In the case of `O=P1(NCCCl)OCCCN1CCCl` (stereo not given), the outcome is reported as “inactive”. For `COC(=O)c1ccccc1S(=O)(=O)NC(=O)Nc1nc(C)cc(C)n1`, the outcome was “inactive”. In the case of `O=C=Nc1ccccc1`, the outcome is reported as “inactive”. With `Nc1ccc(-c2ccc(N)c(N)c2)cc1N` the outcome was “inactive”. For `CCc1cccc(C)c1N(C(=O)CCl)[C@@H](C)COC`, the outcome was “inactive”. For `O=C1Nc2ccc(Cl)cc2C(c2ccccc2)=NC1O` (stereo not given), the outcome was “inactive”. With `O=C(O)CCl` the outcome was “inactive”. In the case of `CC1CCCC1.[C-]#[O+].[C-]#[O+].[C-]#[O+].[Mn]`, the outcome is reported as “inactive”. With `Oc1ccc(Cl)cc1` the outcome was “inactive”. In the case of `COC(C)(C)CCC[C@H](C)C/C=C/C(C)=C/C(=O)OC(C)C`, the outcome is reported as “inactive”. For `CCCCCCC1CCOC1=O` (stereo not given), the outcome was “inactive”. In the case of `C[N+](C)=CCl`, the outcome is reported as “inactive”. In the case of `Nc1c(Cl)c(Cl)c(Cl)c(Cl)c1Cl`, the outcome is reported as “inactive”. In the case of `CN(C)N`, the outcome is reported as “inactive”. With `C=CC(=O)OC` the outcome was “inactive”. For `C=C(Cl)CCl`, the outcome was “inactive”. For `C=CC(=O)OCC(CC)CCCC` (stereo not given), the AC50 was 19.8 µM (active). In the case of `CCC(=O)c1ccc(Cl)cc1`, the outcome is reported as “inactive”. `O=C(NCNC(=O)NC1C(=O)NC(=O)N1CO)NC1C(=O)NC(=O)N1CO` (stereo not given) was tested, and the outcome was “inactive”. In the case of `CC[N+](=O)[O-]`, the outcome is reported as “inactive”. For `CCOC(=O)NC(=S)Nc1ccccc1NC(=S)NC(=O)OCC`, the outcome was “inactive”. With `S=c1[nH]c2ccccc2[nH]1` the outcome was “inactive”. `N#Cc1cc(I)c(O)c(I)c1` was tested, and the outcome was “inactive”. `CCC1CCC(=O)O1` (stereo not given) was tested, and the outcome was “inactive”. In the case of `O=[N+]([O-])c1cc([N+](=O)[O-])c2ccccc2c1`, the outcome is reported as “inactive”. For `Nc1ccccc1C(=O)Oc1ccc2ccccc2c1`, the AC50 was 173 µM (active). `CC(O)CN(CC(C)O)CC(C)O` (stereo not given) was tested, and the outcome was “inactive”. For `Nc1ccccc1C(=O)OCCc1ccccc1`, the outcome was “inactive”. For `C#CC1(O)CCCCC1`, the outcome was “inactive”. With `Cc1ncc(C[n+]2csc(CCO)c2C)c(N)n1` the outcome was “inactive”. In the case of `CC(C)(Cl)Cl`, the outcome is reported as “inactive”. `Cl/C=C\CCl` was tested, and the outcome was “inactive”. In the case of `N#CCCCl`, the outcome is reported as “inactive”. With `[N-]=[N+]=CC(=O)OC[C@H](N)C(=O)O` the outcome was “inactive”. For `Cc1ccc(N(SC(F)(Cl)Cl)S(=O)(=O)N(C)C)cc1`, the outcome was “inactive”. With `O=S(=O)(c1ccccc1)c1ccccc1` the outcome was “inactive”. In the case of `COC(=O)COc1ccc(Cl)cc1Cl`, the outcome is reported as “inactive”. With `Nc1cc(Cl)cc(Cl)c1` the outcome was “inactive”.
